Experimental data as given in PubChem BioAssay AID2524 (Sanford-Burnham Center for Chemical Genomics, 2010).
The campaign covered roughly 330,000 compounds. About 540 (0.16%) were called active. The list comes from a sample in which actives are over-represented; it also holds similar structures and randomly drawn compounds. A number with no mark means an inactive call.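 Rule for the calls: active = activation factor of the enzyme at least 2-fold when tested at 20 µM; inactive = the rest.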

The compounds below were run against Intestinal-type alkaline phosphatase (Homo sapiens) (UniProt P09923) (assay: enzymatic activation of intestinal alkaline phosphatase – biochemical, luminescence, uHTS, primary screen (AID 2524)). Conditions: purified human IAP, CDP-Star luminescence, 30 min; at 10 µM; stronger effect = higher value; 1 = vehicle-only enzyme, 0 = enzyme-free background.
Intestinal-type alkaline phosphatase (Homo sapiens), sequence (P09923 whole entry, looked up): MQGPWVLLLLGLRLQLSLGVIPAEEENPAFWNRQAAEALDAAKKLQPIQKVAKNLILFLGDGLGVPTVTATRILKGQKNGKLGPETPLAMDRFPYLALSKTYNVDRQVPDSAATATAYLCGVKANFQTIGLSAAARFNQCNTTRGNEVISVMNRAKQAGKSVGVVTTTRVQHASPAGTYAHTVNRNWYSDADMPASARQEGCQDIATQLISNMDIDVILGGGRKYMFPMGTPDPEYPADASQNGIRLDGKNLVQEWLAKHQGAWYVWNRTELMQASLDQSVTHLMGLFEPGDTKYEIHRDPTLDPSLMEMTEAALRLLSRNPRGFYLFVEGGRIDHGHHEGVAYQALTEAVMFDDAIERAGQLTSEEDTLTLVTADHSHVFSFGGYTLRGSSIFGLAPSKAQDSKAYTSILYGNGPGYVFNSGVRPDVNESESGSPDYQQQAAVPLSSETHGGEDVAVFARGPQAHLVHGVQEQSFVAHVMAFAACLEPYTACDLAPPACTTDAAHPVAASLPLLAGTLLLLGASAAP
COc1ccc(/C=N/NC(=O)c2ccncc2)cc1CN1CCCc2ccccc21 gave an activation factor of 1.06.
In the case of CCCCCC1CC(COc2ccccc2)OC1=O (stereo not given), the activation factor is reported as 0.9.
For C=Cn1cc[n+](CC(=O)c2ccc(OC)c(OC)c2)c1, the activation factor was 0.894.
Work on Cc1ccc(CN2CCC(n3nccc3NC(=O)CCCc3ccccc3)CC2)o1 yielded an activation factor of 1.13.
Work on CSCCNC(=O)c1ccc2nc(Cc3ccccc3F)oc2c1 yielded an activation factor of 1.11.
With O=C(Nc1ccccc1C(F)(F)F)N1CCCC1c1cccnc1 (stereo not given) the activation factor was 0.942.
In the case of COc1cccc(/C=N/NC(=O)c2[nH]nc3c2CCc2ccccc2-3)c1O, the activation factor is reported as 2.64 (active).
In the case of Oc1ccc2nc(Cc3ccccc3)[nH]c2c1, the activation factor is reported as 0.985.
COc1ccc(CCC(C)N2CCc3ccccc3C2)cc1 (stereo not given) was tested, and the activation factor was 0.983.
Cc1ccc2cc(CCNC(=O)c3c(-c4ccccc4Cl)noc3C)c(=O)[nH]c2c1 gave an activation factor of 0.983.
Cc1ccc(S(=O)(=O)N2[C@@H](c3cccc(Cl)c3)C(C(=O)O)=CC[C@H]2c2ccc(Cl)c(Cl)c2)cc1 was tested, and the activation factor was 1.09.
For COc1cc(NC(=O)COC(=O)c2cnc(C)cn2)c(C)cc1[N+](=O)[O-], the activation factor was 2.53 (active).
OC1CN=C2Sc3ccccc3N2C1 (stereo not given) was tested, and the activation factor was 2.42 (active).
Cn1nnnc1SCC(=O)Nc1ccccc1C(=O)NC1CC1 gave an activation factor of 0.94.
For CC(=O)N1CCN(C(=O)c2cccc(S(=O)(=O)Nc3ccc(C)cc3)c2)CC1, the activation factor was 1.16.
Compound COc1cc(CN2CCC(n3nccc3NC(=O)CCCc3ccccc3)CC2)ccc1O has an activation factor of 1.47.
Work on Cc1nn(CC2CC2)c(=O)n1N(C)c1ncc(C(F)(F)F)cc1Cl yielded an activation factor of 0.985.
With CC(C)CC(N=C1NC(C)(C)Cc2ccccc21)C(=O)O (stereo not given) the activation factor was 0.9.
NC(=O)COc1ccc(NC(=O)c2ccccc2-c2ccccc2)cc1 was tested, and the activation factor was 2.12 (active).
CCC(C(=O)OCC(=O)Nc1ccc(C(=O)Nc2ccc(OC)cc2)cc1)c1ccccc1 (stereo not given) gave an activation factor of 1.08.
In the case of CC12COC3(C(=O)Nc4ccc(Cl)cn4)CC1CCC32C (stereo not given), the activation factor is reported as 0.935.
Compound COc1cc(/C=N\NC(=O)C2C(=O)NCC2c2ccccc2)cc(OC)c1O (stereo not given) has an activation factor of 0.911.
In the case of COc1cccc(/C=N\NC(=O)C2=NNC(=O)C2C)c1O (stereo not given), the activation factor is reported as 2.88 (active).
With Cc1ccc(OCC(=O)Nc2ccccc2C(=O)NC2CC2)cc1 the activation factor was 0.945.
CC(=O)NC1C(Oc2ccc(C=O)cc2)OC(COC(C)=O)C(OC(C)=O)C1OC(C)=O (stereo not given) showed an activation factor of 1.03.
CC1CC(C)(C)n2c(O)c(N=NC(N)=S)c3cccc1c32 (stereo not given) was tested, and the activation factor was 0.927.
CCOc1ccc(NC(=O)CSc2nncn2C)cc1 was tested, and the activation factor was 3.82 (active).
Compound Cn1cc(S(=O)(=O)N2CCN(c3ccc(F)cc3)CC2)c(=O)n(C)c1=O has an activation factor of 1.04.
In the case of O=C(Nc1sc2c(c1-c1nc3ccccc3[nH]1)CCCC2)C1CC1, the activation factor is reported as 1.06.
Work on CCOC(=O)c1sc(NC(=O)CSc2nc(C)cc(C(F)(F)F)n2)c(C#N)c1C yielded an activation factor of 0.888.
COc1ccc(-n2nnc3c(=O)n(CC(=O)N4CCC(Cc5ccccc5)CC4)cnc32)cc1 gave an activation factor of 1.02.
FC(F)(F)c1ccc(-n2cn[nH]c2=S)cc1 gave an activation factor of 1.1.
For CN(C)C(CNC(=O)c1cccc(C#N)c1)c1ccco1 (stereo not given), the activation factor was 0.873.
CCOc1ccccc1N1C(=O)CC(Sc2nccc(C)n2)C1=O (stereo not given) gave an activation factor of 1.29.
Compound Cc1ccccc1N1C(=O)C(Oc2ccc(Cl)cc2)C1CNCC1CCCO1 (stereo not given) has an activation factor of 0.957.
Work on CNC(=O)CN1C(=O)NC(c2ccccc2)(c2ccccc2)C1=O yielded an activation factor of 1.05.
With COc1cc(S(=O)(=O)Nc2ncn[nH]2)ccc1Cl the activation factor was 0.999.
O=C(CN1CCC(NC(=O)Nc2ccccc2)CC1)Nc1cccc([N+](=O)[O-])c1 showed an activation factor of 0.94.
Compound COc1cc(NC(=O)COC(=O)CSc2ccc3ccccc3c2)c(C)cc1[N+](=O)[O-] has an activation factor of 1.12.
Work on CN1C(=O)C2(OCCCO2)c2cc(Cl)ccc21 yielded an activation factor of 0.939.
Cc1cc(C)cc(NC(=O)NC2CCN(CC(=O)Nc3cccc(Cl)c3C)CC2)c1 was tested, and the activation factor was 3.04 (active).
With CC(=O)NCCc1ccc(S(=O)(=O)Nc2ccc(C)c(S(=O)(=O)N3CCOCC3)c2)cc1 the activation factor was 0.976.
Nc1ncnc2c1ncn2[C@@H]1O[C@H](CNCc2cccn2-c2nccs2)[C@@H](O)[C@H]1O showed an activation factor of 0.901.
O=S(=O)(c1ccc(F)cc1)N1CC=C(c2ccccc2)CC1 showed an activation factor of 1.01.
CC(C)CC(=O)Nc1nnc(S(=O)(=O)N(C)c2ccc(Cl)cc2)s1 was tested, and the activation factor was 0.968.
Compound CCN=c1sc(C(=O)Nc2ccccc2)c(C)n1CC has an activation factor of 1.04.
O=[N+]([O-])c1ccc2nc(-c3ccccn3)[nH]c2c1 showed an activation factor of 1.4.
Compound COc1ccc(C(=O)N(Cc2ccccc2)c2ccc(C)cc2)cc1S(=O)(=O)N1CCOCC1 has an activation factor of 0.94.
In the case of Cc1cc(C)c(C#N)c(SCC(=O)N(CC(C)C)C2CCS(=O)(=O)C2)n1 (stereo not given), the activation factor is reported as 0.97.
N=c1c2c(-c3ccccc3)c(-c3ccccc3)n(Cc3ccccc3)c2ncn1CCCO gave an activation factor of 1.11.
